The values that follow come from PubChem BioAssay AID1259422 (The Scripps Research Institute Molecular Screening Center, 2018).

In all, about 640,000 compounds went through this assay and about 9,300 (1.5%) were called active. This excerpt belongs to a sample that is enriched for actives. Unmarked numbers belong to inactive results. Rule as the data show it: active = inhibition above about 32%; inactive = the rest.

This experiment can be described thus: TEAD-YAP interaction inhibition, primary screen, TEAD-YAP interaction inhibitor project, luminescence, HEK-TIYL cells (AID 1259422).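 Also: 0% = median of test compound wells and 100% = reference inhibitor wells.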 Particulars: TEAD-Gal4/YAP UAS-luciferase luminescence, at 9.12 µM, active compounds read high.
Regarding `O=C(Nc1ccc(N2CCC(N3CCN(CCO)CC3)CC2)cc1)c1cccc(Cl)c1`, the inhibition was -1.49%.
With `OC1(c2ccc(F)cc2)CC2CCC(C1)N2c1ncnc2nc[nH]c12` (stereo not given) the figure was 1.25%; with `CCN1CCN(c2cc(Nc3cc(OC)c(OC)c(OC)c3)c3c4c(onc24)-c2ccccc2C3=O)CC1`, 5.58%.
With `COC(=O)C(C)n1cnc2sc(-c3ccccc3)cc2c1=O` (stereo not given) the figure was -25.2%; with `O=C(CN(c1cc(C(F)(F)F)ccc1Cl)S(=O)(=O)c1ccccc1)NCc1ccncc1`, 3.78%.
With `O=C(NC1CC1)c1ccc(-c2nc3ccc(C(=O)NC4CCN(Cc5ccccc5)CC4)cc3s2)cc1` the figure was -0.23%; with `O=C(NC1CCCc2ccccc21)c1ccc2nccnc2c1` (stereo not given), -5.54%.
Turning to `COc1ccc2nc(N3CCC(NCc4cccc(F)c4F)CC3)nc(C)c2c1`, the inhibition is 5.35%.
With `Cc1ccc[n+](CC(=O)c2ccc(Cl)cc2)c1C` the figure was 1.36%; with `O=C(Nc1ccc2c3c(cccc13)CC2)c1cc([N+](=O)[O-])ccc1Br`, 59.8% (active).
With `COC(=O)c1cc(S(=O)(=O)Nc2ccc(C(C)=O)cc2)cn1C` the figure was -5.94%; with `COc1ccccc1N1CCN(S(=O)(=O)c2ccc(F)c(C(=O)Nc3ccc(C(C)C)cc3)c2)CC1`, -4.13%.
Take `CCOC(=O)c1cnc2c(Cl)c(Cl)ccc2c1NCCN(C)C`: the inhibition was -5.54%.
Take `c1ccc(-c2noc(-c3cccs3)n2)nc1`: the inhibition is 33.7% (active).
On to `FC(F)(F)c1cccc(-c2ccc(/C=N/Nc3nn[nH]n3)o2)c1`, for which the inhibition is 4.88%.
With `CSc1nnc2c(n1)OC(c1ccc(N(C)C)cc1)Nc1ccc(Br)cc1-2` (stereo not given) the figure was -2.24%; with `COc1ccc(/C=C2\Oc3cc(OC(=O)C4CC4)cc(C)c3C2=O)c(OC)c1OC`, -17.3%; with `CCCOC(=O)c1[nH]c2c(c1C)C(=O)CC(c1cccs1)C2` (stereo not given), 54.8% (active).
With `Cn1c2c(c(=O)n(C)c1=O)C(c1ccc(F)cc1)C1=C(COC1=O)N2` (stereo not given) the figure was 13.2%; with `COc1cc(Nc2nc(Nc3nccc4ccccc34)nc3c2ncn3-c2ccsc2)cc(OC)c1OC`, 12.9%.
For the compound `CCOCCCNC(=O)C1CCC(=O)N1C1CCCCC1` (stereo not given), the inhibition is -0.7%.
With `CCc1nnc2sc(-c3ccc(NC(=O)COc4ccccc4[N+](=O)[O-])cc3)nn12` the figure was 1.75%; with `CC(C)(C)C(=O)Nc1ccc(C(=O)Nc2nccs2)cc1`, 53.9% (active); with `CN1CCN(c2cc(NCCCC(=O)O)c3c4c(onc24)-c2ccccc2C3=O)CC1`, 11.3%.
With `CCOc1ccc(NC(=O)c2ccc(F)c(S(=O)(=O)NC3CCCCCC3)c2)cc1` the figure was 43.4% (active).
As for `FC(F)(F)c1cnc(Nc2ccc(N3CCOCC3)cc2)cc1-n1ncc2ccccc21`, the inhibition was -4.45%.
With `O=C(C(Cc1ccccc1)NS(=O)(=O)c1cccs1)N1CCc2ccccc21` (stereo not given), the inhibition is 7.02%.
Consider `COc1ccc(Nc2c(C#N)cnc3ccccc23)cc1Cl`, for which the inhibition was 49.7% (active).
With `COc1ccc(CNC(=O)CC(C)C)cc1` the figure was -2.6%; with `COc1ccc(CNS(=O)(=O)c2ccc(Oc3ccc(S(=O)(=O)NCc4ccc(OC)cc4)cc3)cc2)cc1`, 55.4% (active).
The value for `N#CC1=C(SCC(=O)Nc2nccs2)NC(=O)CC1c1cccs1` (stereo not given) was 5.49%; that for `O=C(N/N=C/c1ccc([N+](=O)[O-])o1)c1cc(Cl)ccc1O` was 2.15%.
Consider `O=C(CNC(=O)c1ccco1)N/N=C/c1ccc(F)cc1`, for which the inhibition was 2.91%.
The value for `COc1cc(Nc2nc(Nc3cc(OC)c(OC)c(OC)c3)c3[nH]cnc3n2)cc(OC)c1OC` was 8.81%; that for `CCN(CC)C(=O)C1CCCN(c2nc(Nc3ccc(NC(C)=O)cc3)c3ncn(-c4ccsc4)c3n2)C1` (stereo not given) was 24.3%.
The value for `COc1cc(Br)cc(/C=N/NC(=O)c2cc(-c3ccccc3)n[nH]2)c1O` was 15.7%; that for `CC(C)n1c(Nc2cnccn2)nc2c(NCCc3ccc(O)cc3)ncnc21` was 14.1%.
With `CC(=O)c1ccc(NC(=O)CN2C(=O)C3C4CCC(C4)C3C2=O)cc1` (stereo not given), the inhibition is -12%.
Regarding `CC[n+]1c(/C=C/c2ccc(N(C)C)cc2)oc2ccccc21`, the inhibition was 1.32%.
The value for `Cc1occc1C(=O)Nc1ccc(NC(=O)c2ccoc2C)cc1` was -68.2%; that for `Cc1nnc(SCc2cccc3ccccc23)[nH]c1=O` was -2.21%.
As for `Cc1ccc(F)cc1NC(=O)Cc1nn(C)c(=O)c2ccccc12`, the inhibition was 29.9%.
With `Cc1cccc(N2CCN(C(=O)c3cccc(C#N)c3)CC2C)c1` (stereo not given) the figure was 41.6% (active); with `CCOC(=O)c1c(NC(=O)c2cc([N+](=O)[O-])ccc2Cl)sc(-c2ccccc2)c1C`, 8.37%; with `COc1ccc2cc(C#N)c(SC)nc2c1`, 33.8% (active).
The value for `CCOc1ccc(C2=CC(c3cc(OC)c(OC)c(OC)c3)n3ncnc3N2)cc1` (stereo not given) was 66.9% (active); that for `O=C(CCCn1nnc(-c2ccccc2F)n1)c1ccc(O)cc1` was -5.05%; that for `O=C1C2C3C=CC(C3)C2C(=O)N1c1ccc(Oc2ccc(Br)cc2)cc1` (stereo not given) was -3.86%.
Turning to `CC(=O)N1CCN(c2nc(Nc3ccccc3C(=O)c3ccccc3)nc(OC(C(F)(F)F)C(F)(F)F)n2)CC1`, the inhibition is 10.2%.
Consider `Cc1ccc2c(c1)C(=O)c1cc3ccccc3nc1-2`, for which the inhibition is -59.4%.
The value for `COc1ccc(-n2ncc3c(Nc4ccc(F)c(Cl)c4)ncnc32)cc1` was 13.3%; that for `COc1ccccc1N1CCN(C(=O)c2ccc(Cl)c([N+](=O)[O-])c2)CC1` was 49% (active); that for `FC(F)(F)c1cccc(CNc2nc(N3CCN(c4ccccn4)CC3)nc3c2ncn3-c2ccsc2)c1` was -7.69%.
With `O=[N+]([O-])c1ccc(S(=O)(=O)NCCSCc2ccco2)cc1` the figure was 6.05%.
With `CC(=O)NC1C(Oc2ccc(C)cc2C)OC(COC(C)=O)C(OC(C)=O)C1OC(C)=O` (stereo not given) the figure was 0.55%.
Consider `COc1cc(Nc2ccnc(Nc3ccc(N4CCOCC4)cc3)n2)cc(OC)c1OC`, for which the inhibition was 72.7% (active).
With `COc1cc(/C=C2/SC(=Nc3ccccc3Cl)NC2=O)cc(OC)c1OC` the figure was -2.07%; with `Nc1nc2c(s1)CCc1c-2no[n+]1[O-]`, 12.3%; with `O=C(NCCc1ccc(O)cc1)c1csc(Nc2ccc(N3CCOCC3)cc2)n1`, 39.4% (active).
Turning to `OCCNc1nc(Nc2ccc(N3CCOCC3)cc2)nc2c1ncn2-c1ccccc1`, the inhibition is 28.7%.
With `Cc1cccc(C(=O)Oc2ccc(/C=C3/SC(=Nc4ccccc4Cl)NC3=O)cc2)c1` the figure was 0.81%; with `CC(=O)c1ccc(N2Cc3ccccc3C2)cc1`, 38.4% (active); with `COC(=O)c1cccc(NS(=O)(=O)c2ccc3ccccc3c2)c1C`, -7.45%.
The value for `O=C1c2ccccc2OCCN1Cc1ccc(F)cc1` was -3.96%; that for `O=C1NC(=Nc2ccc(F)cc2)S/C1=C\c1cccs1` was 7.85%.
With `COc1ccccc1NC(=O)C(=O)NCc1ccc(Cl)cc1` the figure was 1.06%.
Consider `CC(C)CC(C(=O)N1CCOCCN(C(=O)C(CC(C)C)N2C(=O)c3ccccc3C2=O)CCOCC1)N1C(=O)c2ccccc2C1=O` (stereo not given), for which the inhibition was -2.73%.
Regarding `N#Cc1c(NC(=O)c2cc([N+](=O)[O-])nn2Cc2ccccc2)sc2c1CCC2`, the inhibition was 2.14%.
For `Cc1ccc(N=C2NC(=O)/C(=C\c3ccc(-c4ccccc4[N+](=O)[O-])o3)S2)c(C)c1`, the inhibition is -2.23%.
The value for `CCCCOC(=O)C(C)Oc1ccc2c(=O)c(-c3ccc(Cl)cc3)coc2c1` (stereo not given) was -32.8%; that for `c1ccc(-n2ncc3c(N4CCCC4)ncnc32)cc1` was 37.8% (active).
For the compound `CN(C)c1cc(C(=O)N2CCN(C(=O)C(C)(C)C)CC2)nc(N(C)C)n1`, the inhibition is 0.22%.
Turning to `Cc1ccc2c(c1)CN(CCC(=O)NCC(C)(C)CO)CC(C)O2` (stereo not given), the inhibition is 5.33%.
The value for `CCN1/C(=c2/s/c(=C3/C(=O)N(c4ccccc4)NC3=Nc3ccccc3)n(CC)c2=O)Sc2ccc(OC)cc21` was 5.23%; that for `O=C(COC(=O)c1cc(-c2ccccc2)nc2ccccc12)c1ccccc1` was -10%.
On to `Cc1noc(/C=C/N(C)C)c1S(=O)(=O)N1CCC(C(=O)N2CCCC2)CC1`, for which the inhibition was -1.15%.
With `CCOc1ccc(S(=O)(=O)NCCOc2ccc(F)cc2)c(OCC)c1` the figure was 10.6%.
With `O=C(CSc1nc2ccccc2s1)Nc1ccc(O)c(C(=O)O)c1`, the inhibition is -2.73%.
For `CCN(CC)CCNC(=O)c1ccc(Nc2cc(Nc3ccccc3C(=O)NC)c(C(F)(F)F)cn2)nc1`, the inhibition is 96.8% (active).
The value for `O=C(Nc1cccc(N2CCC(NCCc3ccco3)CC2)c1)c1ccncc1` was -5.63%; that for `O=C(Nc1ccc(Cl)c(S(=O)(=O)c2ccc(Cl)cc2)c1)c1cc(Br)cc(Br)c1O` was -6.46%.
Consider `CCOc1ccc(C(=O)CCC(=O)OCC(=O)c2ccc3c(c2)OCCO3)cc1`, for which the inhibition is 5.42%.
As to `CN(c1ccc2nc3ccccc3c(=O)n2n1)C1CCCCC1`, the inhibition was 89.7% (active).
The value for `O=S(=O)(/C=C/c1ccccc1)N1CCN(CC(O)COCc2ccccc2)CC1` (stereo not given) was 1.15%; that for `N#CC1=C(N)Oc2ccc3ccccc3c2C1c1ccc(F)cc1` (stereo not given) was -0.56%.
The value for `CCc1ccc2c(c1)NC(=O)C2(CC)c1ccc2c(c1)OCO2` (stereo not given) was -7.41%; that for `CC(C)Cn1c(C2CC(=O)N(c3ccccc3)C2)nc2ccccc21` (stereo not given) was 3.79%.
The value for `OCCNc1nc(N2CCCC2CO)nc2c1ncn2-c1ccsc1` (stereo not given) was 14.6%; that for `NS(=O)(=O)c1ccc(C(=O)OCc2cccc(Cl)c2Cl)cc1` was 8.02%.
As for `CC(C)N(C)C1CCN(S(=O)(=O)c2cccc([N+](=O)[O-])c2)CC1`, the inhibition is -1.4%.
With `Cc1ccc(NC(=O)c2cc(S(=O)(=O)N3CCC(C)CC3)ccc2F)cc1F` the figure was -4.47%; with `Cc1ccc(CC(=O)Nc2ccc(Cl)c([N+](=O)[O-])c2)cc1`, -2.28%; with `Cc1cc(C)nc(/N=C(\N)Nc2cccc(C(F)(F)F)c2)n1`, 36.7% (active).
With `O=C(Nc1ccc(Cl)c(C(=O)O)c1)c1ncn[nH]1` the figure was 1.11%; with `CCn1ccc(C(=O)Nc2sccc2C(=O)NC)n1`, 10.4%.
